Hit rate of the full screen: of about 300,000 compounds, about 37,000 (12%) were called active. Shown is part of a subset that was picked to be rich in actives. A number with no mark means an inactive call. Cut-off read from the data, not from the text of the source: active = max response mostly above about 13% (no sharp cut-off); inactive = mostly below about 14%.
Assay: Cycloheximide Counterscreen for Small Molecule Inhibitors of Shiga Toxin; note: read at 38.3 µM for the half of the compounds with a filed dose; 0% is about no effect
Conditions: cell reporter, cycloheximide protein synthesis inhibition counterscreen; active compounds read high

Q: With `CCOc1ccc(-n2c(SCC(=O)Nc3ccc(OC)cc3)nc3sc4c(c3c2=O)CCN(C)C4)cc1` as the compound, how does the max response read?
A: Its max response is -3.77%.

Q: With `CC1CCN(C(=O)C2CCN(S(=O)(=O)N3CCC4(CC3)OCCO4)CC2)CC1` as the compound, how does the max response read?
A: The max response was 5.25%.

Q: Which max response does the source give for `CCOC(=O)C1=C(c2ccccc2)NC(=S)NC1c1ccc(Cl)cc1` (stereo unspecified) here?
A: Its max response is 1.29%.

Q: With `COCCN1C(=O)N(c2ccc(Cl)cc2)C(=O)C1CC(=O)Nc1cc(OC)cc(OC)c1` (stereo unspecified) as the compound, how does the max response read?
A: Its max response is -0.589%.

Q: With `CCOc1cc(C(=O)O)ccc1OCCOc1ccccc1` as the compound, how does the max response read?
A: The max response was -8.53%.

Q: For `CCOc1ccc(NC(=O)Nc2cc(C)ccc2OC)cc1`, which max response is on record?
A: The max response was 25.4% (active).

Q: With `Cc1ccc(NC(=S)N(CCN(C)C)Cc2cccs2)cc1C` as the compound, how does the max response read?
A: Its max response is -3.5%.

Q: With `O=C(Cc1ccc(Cl)cc1)NCc1nc(-c2ccccc2)no1` as the compound, how does the max response read?
A: The max response was 16.7%.

Q: Which max response does the source give for `O=C(CCN1CCCO1)N1CCCC(N2CCN(c3cccc(C(F)(F)F)c3)CC2)C1` (stereo unspecified) here?
A: Its max response is 7.08%.

Q: With `O=C(CC1Nc2ccccc2NC1=O)Nc1ccccc1` (stereo unspecified) as the compound, how does the max response read?
A: The max response was 31% (active).

Q: With `O=C(CN1CCCCCC1)Nc1ccc(Br)cc1Br` as the compound, how does the max response read?
A: The max response was 15.8%.

Q: For `CC(=O)OC(C(=O)NC1CCCCC1)c1ccccc1` (stereo unspecified), which max response is on record?
A: The max response was -1.59%.

Q: Which max response does the source give for `COc1ccc(CCNC(=O)c2cc(-c3ccc4c(c3)OCO4)on2)cc1OC` here?
A: Its max response is -2.19%.

Q: For `O=C(O)Cc1ccc(NC(=O)Nc2cccc3ccccc23)cc1`, which max response is on record?
A: The max response was 0.207%.

Q: Which max response does the source give for `CC1=NN(c2ccc(Cl)c(C(=O)O)c2)C(=O)/C1=C/c1ccc(-c2ccccc2[N+](=O)[O-])o1` here?
A: The max response was -3.39%.

Q: For `CC(=O)Oc1ccc2c(C)c(CC(C)O)c(=O)oc2c1` (stereo unspecified), which max response is on record?
A: Its max response is -8.36%.

Q: Which max response does the source give for `O=C(Cc1ccccc1)Nc1ccc(C(=O)Nc2ccccc2C(=O)O)cc1` here?
A: The max response was -2.41%.

Q: Which max response does the source give for `O=C1CSc2ccc(S(=O)(=O)NCc3ccccc3)cc2N1` here?
A: The max response was 7.11%.

Q: Which max response does the source give for `COc1ccc(C(=O)NCc2nnc(SCCOc3ccccc3)n2C)cc1` here?
A: The max response was -1.69%.

Q: For `COc1cc(NC(=O)C2=CC(c3ccco3)=NS(=O)(=O)N2C)cc(OC)c1OC`, which max response is on record?
A: The max response was 2.06%.

Q: With `O=C(Cc1c(O)c2ccccc2[nH]c1=O)NCc1ccccc1` as the compound, how does the max response read?
A: The max response was -2.53%.

Q: With `COc1ccc(C2=NS(=O)(=O)N(C)C(C(=O)NC(C)c3ccccc3)=C2)cc1` (stereo unspecified) as the compound, how does the max response read?
A: The max response was -2.97%.

Q: With `O=C(Nc1ccc(NC(=O)c2ccccc2F)cc1)c1ccccc1F` as the compound, how does the max response read?
A: Its max response is 12.7%.

Q: For `Cc1cc(/C=C2/SC(=O)N(CC(=O)N3CCCC3)C2=O)c(C)n1C`, which max response is on record?
A: Its max response is -2.09%.

Q: For `OCC1(Cc2ccccc2)CCN(Cc2cc3ccccc3o2)CC1`, which max response is on record?
A: The max response was 1.07%.

Q: For `Cc1cc(OCc2cc(C(=O)NCc3cc(C(C)C)no3)no2)cc(C)c1Cl`, which max response is on record?
A: Its max response is 72.4% (active).

Q: Which max response does the source give for `Cc1ccc(CC(=O)Nc2ccc(OC(F)F)c(Cl)c2)cc1C` here?
A: The max response was -1.56%.

Q: Which max response does the source give for `O=C(NC1CCCC1)C(=O)c1c[nH]c2ccccc12` here?
A: Its max response is 49.1% (active).

Q: With `CN(Cc1ccccc1)C(=O)c1ccc(COc2ccccc2)cc1` as the compound, how does the max response read?
A: Its max response is 7.81%.

Q: With `CCC(CC)C(=O)N1CCN(c2cccc(C)c2C)CC1` as the compound, how does the max response read?
A: The max response was 4.17%.

Q: For `O=C(Nc1ccc(S(=O)(=O)N2CCCCC2)cc1)c1cnccn1`, which max response is on record?
A: The max response was -3.02%.

Q: Which max response does the source give for `Cc1ccc(Cc2nc(-c3cccc(C)c3)no2)cc1` here?
A: The max response was 31.8% (active).

Q: For `O=C(CCN1CCCCC1)N=Nc1c(O)[nH]c2ccccc12`, which max response is on record?
A: Its max response is 2.5%.

Q: For `O=C(Cc1cccs1)NCc1cccc(C(F)(F)F)c1`, which max response is on record?
A: Its max response is 36.1% (active).

Q: With `CCOC(=O)CSc1nnc(-c2ccco2)n1C` as the compound, how does the max response read?
A: The max response was -2.04%.

Q: For `COc1ccc(Nc2nc(-c3ccccc3)cs2)cc1`, which max response is on record?
A: Its max response is 46.6% (active).

Q: For `COc1cccc(C2Nc3cccc4cccc(c34)N2)c1`, which max response is on record?
A: Its max response is 1.12%.

Q: For `NC(=O)CCC(NS(=O)(=O)c1ccc(Cl)cc1)C(=O)NCc1ccccc1Cl` (stereo unspecified), which max response is on record?
A: The max response was -1.61%.

Q: Which max response does the source give for `Cc1ccc(C(=O)NCC(=O)OCC(=O)NC2CCCCCCC2)cc1` here?
A: The max response was -2.63%.

Q: Which max response does the source give for `O=C(NCc1cc(C(F)(F)F)cc(C(F)(F)F)c1)C1CC(c2cccc(F)c2)=NO1` (stereo unspecified) here?
A: The max response was -1.65%.

Q: For `COc1cccc(NC(=O)CS(=O)(=O)c2cn(CC(=O)N3CCOCC3)c3ccccc23)c1`, which max response is on record?
A: The max response was -5.36%.

Q: With `Cc1cccc(CCNS(=O)(=O)c2ccc3c(c2)NC(=O)CO3)c1` as the compound, how does the max response read?
A: Its max response is -8.72%.

Q: Which max response does the source give for `Cc1cccc([C@H]2[C@@H]3C=CC[C@@H](C)[C@@H]3C(=O)N2Cc2ccccc2)c1` here?
A: Its max response is -6.21%.

Q: With `O=C(NCc1ccncc1)C(=O)NCC1OCCN1S(=O)(=O)c1ccc(Br)cc1` (stereo unspecified) as the compound, how does the max response read?
A: The max response was -5.83%.

Q: For `COc1cc(OC)c(-n2cc(-c3ccc(Cl)cc3)[nH]c2=O)cc1Cl`, which max response is on record?
A: The max response was 0.883%.

Q: Which max response does the source give for `Cc1nc([N+](=O)[O-])nn1C12CC3CC(CC(Br)(C3)C1)C2` here?
A: Its max response is 15.4%.

Q: With `COc1ccccc1CCNC(=O)C1CCN(C(=O)/C=C/c2ccccc2)CC1` as the compound, how does the max response read?
A: The max response was 14.7% (active).

Q: Which max response does the source give for `O=C(CCN1C(=O)[C@@H]2Cc3ccccc3CN2C1=O)NCc1ccccc1` here?
A: Its max response is -3.78%.

Q: Which max response does the source give for `O=C(Nc1ccccc1Cl)/C(Cl)=C(\Cl)S(=O)c1ccccc1` (stereo unspecified) here?
A: The max response was 14.2%.

Q: Which max response does the source give for `COc1ccccc1OCC(=O)OCn1c(SC)nnc(C)c1=O` here?
A: Its max response is -1.41%.

Q: Which max response does the source give for `COc1ccc(-c2nc(CN3CCN(c4ncccn4)CC3)c(C)o2)cc1C` here?
A: The max response was -2.33%.

Q: With `COc1ccc(CNC(=O)C2CCN(C(=O)c3ccccc3)CC2)cc1` as the compound, how does the max response read?
A: The max response was 1.61%.

Q: Which max response does the source give for `CS(=O)(=O)c1ccc2nc(NC(=O)C3CCCCC3)sc2c1` here?
A: The max response was 9.31%.

Q: Which max response does the source give for `Cc1ccc(-c2nn(-c3ccccc3)cc2/C=N/NC(=O)c2ccc3c(c2)OCO3)cc1` here?
A: Its max response is 16.9% (active).

Q: With `O=C(Nc1cccc([N+](=O)[O-])c1)Nc1ccc(Cl)cn1` as the compound, how does the max response read?
A: Its max response is -1.76%.

Q: Which max response does the source give for `Cc1ccc(NC(=O)OCCNC(=O)c2ccncc2)cc1` here?
A: The max response was 19.8% (active).

Q: Which max response does the source give for `Cc1cc2c(C)nc(N/N=C/c3ccccc3)nc2o1` here?
A: The max response was 38% (active).

Q: With `O=C(CSc1ccccn1)Nc1nc2c(ccc3ccccc32)s1` as the compound, how does the max response read?
A: The max response was 15%.

Q: Which max response does the source give for `COc1cccc(Cn2cc(/C=N/NC(=O)c3cc(O)cc(O)c3)c3ccccc32)c1` here?
A: The max response was 7.8%.

Q: For `COc1ccc2[nH]c(C(=O)N3CCN(C)CC3)c(C)c2c1`, which max response is on record?
A: Its max response is 7.26%.

Q: For `O=c1[nH]cnc(O)c1C(c1ccc(F)cc1)c1c(O)nc[nH]c1=O`, which max response is on record?
A: Its max response is -2.78%.

— PubChem BioAssay AID2314 (National Center for Advancing Translational Sciences (NCATS), 2010)
